Screens as filed in PubChem BioAssay.
KDM5B inhibitor: inhibitors of human KDM5B histone demethylase | Q9UGL1 | Potency, µM (top dose mostly 57.7 µM), hits mostly inhibitors | 2.6% of 220,000 active | KDM5B demethylase, FDH-coupled NADH fluorescence (FDH is formaldehyde dehydrogenase); note: potency is the fitted concentration of half-maximal effect; 0% is about no effect; nearly all actives have a fitted effect of over 70% in size
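Here, H3K4me3 peptide (12.5 µM in substrate mix) is demethylated by KDM5BΔAP, 200 nM final, after 10 min compound exposure. Formaldehyde product is coupled through FDH (0.25 U/mL in mix) to NADH fluorescence; 30-min ΔRFU feeds dose-response curves.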
IP6K1 inh: blocks human inositol hexakisphosphate kinase 1 | Q92551 | IP6K1 kinase, ADP-Glo luminescence, 2 h; active compounds read low | activity change, % (series mostly up to about 58 µM) | 0.81% of 140,000 active; in the data active = activity change below about -25%; note: % is set by controls: 0 for no effect and ±100 for the full control effect
Target sequence (Q92551 whole entry, looked up): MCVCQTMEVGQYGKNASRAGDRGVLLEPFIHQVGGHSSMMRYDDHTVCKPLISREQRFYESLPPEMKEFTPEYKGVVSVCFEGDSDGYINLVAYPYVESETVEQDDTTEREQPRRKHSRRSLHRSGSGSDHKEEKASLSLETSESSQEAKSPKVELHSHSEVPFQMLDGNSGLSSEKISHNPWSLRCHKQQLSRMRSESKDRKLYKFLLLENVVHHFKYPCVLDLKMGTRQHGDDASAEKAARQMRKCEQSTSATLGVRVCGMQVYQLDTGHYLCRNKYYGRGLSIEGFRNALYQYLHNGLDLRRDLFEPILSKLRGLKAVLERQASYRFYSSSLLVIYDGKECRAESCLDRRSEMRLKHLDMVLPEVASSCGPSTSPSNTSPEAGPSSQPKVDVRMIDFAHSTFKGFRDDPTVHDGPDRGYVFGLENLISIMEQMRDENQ
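ADP-Glo luminescence measures ADP made by human IP6K1 during a 2 h RT reaction with ATP/IP6 (mix at 1.3 mM/130 uM); top library doses 57.5 and 19.1 uM final.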
HEK293 viab: reduces viability of HEK-293 SNCA reporter cells | HEK-293-SNCA-luc viability, GF-AFC fluorescence, 24 h | Potency, µM (highest dose often 57.1 µM), for the others: at the top dose activity change, negative = cytotoxicity, hits mostly cytotoxic | 0.12% of 150,000 active | AID 1671193;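 note: potency is the fitted concentration of half-maximal effect; 0% = DMSO-treated cells and -100% = medium-only wells without cells; nearly all actives have a fitted effect of over 30% in size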
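Cytotoxicity counterscreen: after 24 h compound treatment of genome-edited SNCA-luciferase HEK-293 cells, live-cell protease substrate GF-AFC read by fluorescence after 30 min; activity scaled between DMSO (0%) and medium-only (-100%), curves Hill-fitted.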
SNCA expr inhib: SNCA gene expression inhibition; HEK-293 SNCA-luciferase knock-in, luminescence, 24 h; Potency, µM (series often up to 57.2 µM), for the others: at the highest dose activity change, negative = inhibition, actives largely listed as inhibitors; 0.17% of 140,000 active; AID 1671194;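 note: potency is the fitted concentration of half-maximal effect; plate controls were DMSO cells for no effect and cell-free wells for full effect; nearly all actives have a fitted effect of over 45% in size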
Starred values were filed as active, the others as inactive; i = inactive; ? = inconclusive; . = no result given; [ ] = dose if it differs, or a comment. Most compounds without a hit are left out; they make up all but 2.8% or so of the library. Unless noted, calls come from the whole dose curve; as a rule, active = well fitted curve in the direction sought with a large enough effect; inconclusive = small, poorly fitted or top-dose-only effect, or another doubt; inactive = no such curve, though single readings can be large; an effect the other way counts as inactive or inconclusive.

SMILES | KDM5B inhibitor | IP6K1 inh | HEK293 viab | SNCA expr inhib
CCCCn1c(=O)[nH]c(=O)c2c1nc(COC(=O)/C=C/c1cc(Cl)c(OC)c(OC)c1)n2C | i | . | . | .
Cc1ccc(-c2nc(-c3cccs3)c(-c3cccs3)[nH]2)cc1 | ? | -14 | -3% | 2%
c1cncc(COc2cc3c(cn2)NCCN(CC2CCCCC2)C3)c1 | 25µM* | -15 | 1%[87.6 µM] | 17%[87.6 µM]
CS(=O)(=O)N1CCC(C2CCN(Cc3ccc[nH]3)C2)CC1 (configuration not stated) | ? | 11 | 8%[12.5 µM] | -18%
COc1ccc(CCNC(=O)c2cc3n(n2)CC(c2ccc(Cl)cc2)OC3)cc1OC (configuration not stated) | ? | 31 | -28% | ?
CCCCNC(=O)c1nnn2cc(-c3ccc(Cl)cc3)[nH]c(=O)c12 | 8.9µM* | -3 | 18% | -15%
COc1cccc(CCC(=O)NCc2nnc3c(-c4nc(C5CC5)no4)cccn23)c1 | ? | -5 | -13% | ?
O=C1NCCCCCN(C(=O)c2cnccn2)[C@H]2CCC[C@@H]12 | i | -6 | 0% | -9%
COc1cccc(-c2nc(N3CCOCC3)cc3c2CN(CC(F)(F)F)C3=O)c1OC | 32µM* | 8 | 1%[87.6 µM] | 19%[87.6 µM]
Cc1cn2nc(C(=O)NCc3ccc(C(C)C)cc3)cc2c(N2CCSCC2)n1 | 14µM* | 0 | -1% | 2%
COc1ccccc1CNC(=O)[C@H]1CCC[C@H]1NC(=O)c1ccncc1 | i | 17 | ? | 0%
CCc1n[nH]c(CC2CCN(C(=O)Nc3ccc4c(c3)OCCO4)CC2)n1 | 22µM* | 16 | 2% | -28%
COc1ccc(-c2ccnc(N[C@H]3CO[C@H]4[C@@H]3OC[C@@H]4NC(=O)NCc3ccccc3)n2)cc1 | 25µM* | -16 | -8% | ?
CC1(CNc2ccccc2)COc2ccc(C(=O)NC3CCOCC3)cc2N1 (configuration not stated) | ? | -1 | -5%[87.6 µM] | ?
O=c1cc(N2CCOCC2)oc2c(NCc3cnccn3)nccc12 | 35µM* | -22 | -2%[87.6 µM] | 2%[87.6 µM]
COc1ccc(-c2nc(-c3nnn4c3COC(c3ccc(Cl)cc3)C4)no2)cc1OC (configuration not stated) | 28µM* | -3 | 5% | 0%
O=C(NC1C=CS(=O)(=O)C1)c1ccc2nc(-c3ccc(F)cc3)cn2c1 (configuration not stated) | 25µM* | 1 | -23% | 73%
O=C(Cn1ccn2nc(-c3ccc(F)cc3)c(CO)c2c1=O)Nc1cccc(C(F)(F)F)c1 | 22µM* | 2 | 8% | 6%
COc1ccccc1-c1cccc(C(=O)N2CCN(C(=O)Nc3ccc(Cl)cc3)CC2)c1 | . | 1 | 1%[12.5 µM] | 7%
COc1ccc(CNC(=O)c2ccc3nc(-c4ccc(F)cc4)c(-c4ccc(F)cc4)nc3c2)cc1 | i | 53 | 5% | 30%
CN1C(=O)N(C)C2(CCN(c3cc(C4CC(O)C4)ncn3)CC2)C1=O (configuration not stated) | i | -1 | 7% | -5%
CCc1ccccc1NC(=O)C(CC)Oc1ccccc1-c1nnc(-c2ccccc2)o1 (configuration not stated) | i | 23 | ? | 8.9µM*
C#CCN(CC=C)Cc1cnc(S(=O)(=O)CC2CCCCC2)n1CCOC | i | 0 | -7% | ?
O=C(c1nc(-c2ccsc2)c2ccccn12)N1CCOCC1 | 35µM* | 9 | -8%[87.6 µM] | -5%[87.6 µM]
O=S(=O)(NCc1ccc(Cl)cc1)c1ccc(N2CCCCS2(=O)=O)cc1 | i | 20 | 9% | ?
SMILES | KDM5B inhibitor | IP6K1 inh | HEK293 viab | SNCA expr inhib
CC1(CCCCN2CCOCC2)COc2ccc(C(=O)Nc3cccc(Cl)c3)cc2N1 (configuration not stated) | ? | 4 | 8% | 22%
COc1cc(OC)cc(-c2nc(C3CC(=O)N(c4ccc(OC)c(OC)c4)C3)no2)c1 (configuration not stated) | 28µM* | 7 | 8% | 20%
Cc1ccc(-c2ccc3nnc(CNC(=O)c4ccoc4)n3n2)cc1C | 16µM* | -2 | 1% | 31%
CN1CCC2(C1)CN(CC1CC1)c1ccc(C(=O)NCc3cccs3)cc12 (configuration not stated) | ? | -2 | -9%[87.6 µM] | 4%[87.6 µM]
COc1cccc(-c2cc3c(=O)n(CCNC(=O)C4CCCCC4)ccn3n2)c1 | i | -10 | -12% | 75%
CCn1c2c(c(=O)n1Cc1ccccc1)CCN(C(=O)c1ncccn1)C2 | i | 19 | 3%[87.6 µM] | 23%[87.6 µM]
CCOc1ccccc1C(=O)NCc1nnc2cc(-c3nc(C(C)C)no3)ccn12 | 14µM* | 33 | 0% | 5%
CCCOc1nccnc1NC1CCN(S(=O)(=O)C2CC2)CC1 | 16µM* | -3 | 11% | ?
CCC(C)NC(=O)Cc1csc2nc(C)c(-c3cc(C)n(-c4ccc(C)cc4)n3)c(=O)n12 (configuration not stated) | 28µM* | 25 | 5% | -14%
COc1ccc(-c2nccn3cc(C(=O)NCCc4cccnc4)nc23)cc1 | 28µM* | 13 | -19% | -18%
CCc1ccc(NC(=O)COc2cccc(-c3nnc4n3CCCC4)c2)cc1 | i | 25 | -1% | 5%
COc1ccccc1C(=O)NCc1nnc2cc(-c3nc(C)no3)ccn12 | 10µM* | 6 | 0% | 3%
O=C(CCNS(=O)(=O)c1ccccc1)N1CCCCCC1 | i | . | . | .
CC(C)NC(=O)c1nc(-c2ccc(F)cc2)c2ccccn12 | 35µM* | 6 | 7%[87.6 µM] | 3%[87.6 µM]
CN(C)c1ncc2c(n1)C(C)(C(=O)Nc1ccccc1)CCC2 (configuration not stated) | 35µM* | -3 | -4%[87.6 µM] | -21%[87.6 µM]
CCN(C(=O)C1CCC(CNS(=O)(=O)c2cccc3nsnc23)CC1)c1ccc(C)c(C)c1 (configuration not stated) | i | 21 | 6% | 22%
CN(c1ccccc1)c1cc(=O)c2ccnc(Nc3cccnc3)c2o1 | ? | -10 | -3%[87.6 µM] | 35%[87.6 µM]
Cc1ccccc1-c1nc2cnccn2c1NCCC(=O)NC1CCCCC1 | 28µM* | 9 | 29% | 14%
CC(C)NC(=O)N[C@H]1CCN2C(=O)c3cc(-c4cccc(C(F)(F)F)c4)ccc3NC(=O)[C@H]12 | ? | 16 | 2% | -18%
COc1ccc(CCNC(=O)c2cc([N+](=O)[O-])cc([N+](=O)[O-])c2)cc1OC | i | . | . | .
COc1cccc(CNC(=O)c2scnc2C)c1 | i | . | . | .
CN1CCC(Cn2ccc3c(N4CCOCC4)nc(-c4ccc5cn[nH]c5c4)cc32)CC1 | 35µM* | 6 | -15%[87.6 µM] | -24%[87.6 µM]
COc1cccc(CN2CC[C@@H](CO)N(C)c3nc(C)ccc3C2)c1 | 35µM* | -1 | -7%[87.6 µM] | 19%[87.6 µM]
Cc1cccc(OC(=O)c2snnc2C)c1C | i | -18 | -7% | -8%
O=C(O)CC[C@@H]1CN(c2cnccn2)CC[C@@H]1N1CCOCC1 | ? | 1 | -4% | 10%
Cc1cc(Cl)ccc1OCC(=O)NC1CCN(C)CC1 | i | . | . | .
NC1CCc2nn(CC(=O)NCc3ccc4c(c3)OCO4)c(=O)n2CC1 (configuration not stated) | 10µM* | -13 | 7% | 1%
